# Measurements taken from PubChem BioAssay AID652068 (The Scripps Research Institute Molecular Screening Center, 2013).
# About 4,000 (93%) of roughly 4,300 compounds were called active.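 Rule for the calls: active = inhibition above its plate's cutoff, the mean test-well inhibition plus 3 SD (cut at about 4.8% in these data); inactive = the rest.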 The set was probably picked from earlier hits. Not all results are given here.
# Assay: DNA CAG/GTC dye complex inhibitors – biochemical, fluorescence, TO-PRO-1 dye, d(CAG) DNA oligo, counter-screen for rCAG RNA repeat binder project (AID 652068);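 note: 0% = DNA dye mix with DMSO and 100% = 100 µM mitoxantrone; hits displace the dye from DNA and so lower well fluorescence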
# Details: d(CAG) DNA oligo TO-PRO-1 dye displacement, at 3 µM, hits give high values
row,SMILES,inhibition
1,N#Cc1ccccc1CN1C(=O)S/C(=C/c2cccn2-c2cccc(C(=O)O)c2)C1=O,25.7% (active)
2,CC(C)(C)C1C/C(=C/c2ccco2)C(=O)/C(=C/c2ccco2)C1 (stereo not drawn),17.1% (active)
3,COc1cc(/C=C2/C(=O)NN(c3cccc(Cl)c3)C2=O)cc(Br)c1O,9.22% (active)
4,N#Cc1c(-c2ccccc2)cc(-c2ccccc2)nc1SCC(=O)O,13% (active)
5,Cc1ccc(C(=O)O)cc1-c1ccc(/C=C2\SC(=O)N(CC(=O)Nc3ccc4c(c3)OCO4)C2=O)o1,59.2% (active)
6,CC(=O)N(c1ccc2oc(=O)sc2c1)S(=O)(=O)c1ccc(C)cc1,3.88% (inactive)
7,CO/N=C(\C(=O)N[C@@H]1C(=O)N2C(C(=O)O)=C(COC(C)=O)CS[C@H]12)c1csc(N)n1 (stereo in doubt),17.5% (active)
8,Cc1cc(C)c2nc(-c3cccnc3)cc(C(=O)Nc3ccc(S(=O)(=O)Nc4onc(C)c4C)cc3)c2c1,58.6% (active)
9,CC(Oc1ccc2ccccc2c1)C(=O)NNC(=S)NC(=O)c1ccco1 (stereo not drawn),11.8% (active)
10,O=C1/C(=C/c2ccc(F)cc2)SC(=S)N1NS(=O)(=O)c1ccccc1,11.9% (active)
11,Cc1ccc(C(=O)/C=C/Nc2ccc(S(=O)(=O)Nc3onc(C)c3C)cc2)cc1,16.3% (active)
12,O=C(Nc1ccc(S(=O)(=O)Nc2nccs2)cc1)c1cc(-c2ccncc2)nc2ccccc12,29.6% (active)
13,CC(C)c1ccc(CC(=O)N2CCC2(C)C(=O)NS(=O)(=O)c2ccc(C(C)(C)C)cc2)cc1 (stereo not drawn),25.3% (active)
14,COCCNC(=O)Nc1ccc2nc(-c3ccco3)c(-c3ccco3)nc2c1,28.6% (active)
15,Cc1ccc(CNC(=O)C2CCN(S(=O)(=O)c3ccc4nc5c(c(C(=O)O)c4c3)CC(C)CC5)CC2)cc1 (stereo not drawn),11.1% (active)
16,CCOc1cc(/C=C(\C#N)c2nc(-c3cccs3)c(NC(C)=O)s2)ccc1O,16.7% (active)
17,O=C1Oc2ccccc2C(=O)/C1=C/c1ccccc1O,10.7% (active)
18,CCOc1cc(C)ccc1OCc1nnc(SCC(=O)Nc2cccc(C(=O)O)c2)n1-c1ccccc1,11.8% (active)
19,O=C(N/N=C/c1c(Cl)[nH]c2ccccc12)c1sc2ccccc2c1Cl,17.5% (active)
20,Cc1cccc(C)c1NC(=O)C(c1ccc(C(F)(F)F)cc1)n1c(=O)c(-c2ccco2)nc2ccccc21 (stereo not drawn),7.75% (active)
21,COc1ccccc1/C=C/C=N/n1c(-c2ccc(Cl)cc2Cl)n[nH]c1=S,15.2% (active)

row,SMILES,inhibition
1,Cc1ccc(Nc2nc(CSc3nnnn3-c3ccccc3)cc(=O)[nH]2)cc1,16.6% (active)
2,CCc1nnc(NS(=O)(=O)c2ccc(NC(=S)NC(=O)c3cccs3)cc2)s1,16.6% (active)
3,CN(C)S(=O)(=O)c1cccc(-c2nn(-c3ccccc3)cc2/C=C2\SC(=S)N(CC(=O)O)C2=O)c1,55.3% (active)
4,O=C1CC(c2ccccc2)=NN1c1ccc([N+](=O)[O-])cc1,14.2% (active)
5,Cc1ccc(-c2nn(-c3ccccc3)cc2/C=C2\SC(=S)N(CCCCCC(=O)O)C2=O)o1,28.4% (active)
6,O=C(c1cccnc1)N(c1cc2sc(=O)oc2c2ccccc12)S(=O)(=O)c1ccccc1,20.1% (active)
7,COc1ccc(-c2cc(C(=O)NC(Cc3c[nH]c4ccccc34)C(=O)O)c(C)o2)cc1OC (stereo not drawn),16.9% (active)
8,Cn1c2ccccc2c2cc(/C=C(\NC(=O)c3ccccc3)C(=O)NCC(=O)O)ccc21,12.6% (active)
9,Cc1ccc(-n2ncc3c(Nc4cccc(C(=O)O)c4)ncnc32)cc1,4.92% (active)
10,CCOc1cc(C(=O)Nc2ccc(S(=O)(=O)Nc3cnc4ccccc4n3)cc2)cc(OCC)c1OCC,26.9% (active)
11,Cc1cc(C(=O)N/N=C/c2ccc(O)c([N+](=O)[O-])c2)c(C)n1-c1ccc(F)cc1,14.8% (active)
12,CCSc1nsc(NC(=O)Nc2cccc(C(C)=O)c2)n1,12.6% (active)
13,O=C(O)c1ccc2c(c1)C(=O)N(c1ccc(/C=C/C(=O)c3ccccc3)cc1)C2=O,23.6% (active)
14,CCOc1ccc(-n2c(SCC(=O)Nc3cc(C(=O)O)ccc3Cl)nc3ccccc3c2=O)cc1,19.2% (active)
15,CCCCC[C@@H]1C=C(C(=O)O)[C@H](c2ccc(C#N)cc2)N1S(=O)(=O)c1ccc(C)cc1,20.6% (active)
16,C[C@H]([C@@H](O)[C@@H](O)[C@@H](C)C(C)(C)C)[C@H]1CC[C@H]2C3CC[C@H]4C[C@H](OS(=O)(=O)O)[C@@H](OS(=O)(=O)O)C[C@]4(C)[C@H]3CC[C@]12C (stereo partly drawn),61.2% (active)
17,CSc1nnc(NC(=O)c2nc(S(=O)(=O)Cc3ccc(C)cc3)ncc2Cl)s1,11.6% (active)
18,O=C(N[C@@H](Cc1c[nH]c2ccccc12)C(=O)O)OCC1c2ccccc2-c2ccccc21,23.8% (active)
19,COc1ccc2[nH]c3c(C)c4cc[n+](C)cc4c(C)c3c2c1,61.2% (active)
20,NC(c1ccccc1)c1csc(NC(=O)Nc2cccc(C(F)(F)F)c2)n1 (stereo not drawn),15.2% (active)
21,CC1(C(=O)NS(=O)(=O)c2ccc3ccccc3c2)CCN1C(=O)C1(c2ccc(Cl)cc2)CCC1 (stereo not drawn),31.7% (active)

row,SMILES,inhibition
1,N#CCC(=O)Nc1ccc(C(=O)OCC(=O)Nc2sc3c(c2C#N)CCCC3)cc1,17% (active)
2,O=C(Nc1ccccc1)Nc1nc2ccccc2s1,14.7% (active)
3,O=C(NNC(=S)NC(=O)c1cn(-c2ccccc2)nc1-c1ccccc1)c1ccncc1,15.3% (active)
4,CC(C(=O)Nc1ccc(O)c(C(=O)O)c1)N1C(=O)/C(=C/c2cccs2)SC1=S (stereo not drawn),42.3% (active)
5,CCOc1ccc(-n2c(O)c(/C=N/Nc3nnc(C)c(=O)[nH]3)c3ccccc3c2=O)cc1,22.9% (active)
6,Cc1cc(OC(C)C(=O)Nc2ccc(S(=O)(=O)Nc3onc(C)c3C)cc2)cc(C)c1Cl (stereo not drawn),26.6% (active)
7,Cc1ccccc1OCC(=O)Nc1nnc(S(=O)(=O)N2CCCC2)s1,10.8% (active)
8,Clc1ccccc1CSc1nnc(-c2ccco2)c(-c2ccco2)n1,30% (active)
9,NS(=O)(=O)c1ccc(NC2=CC(c3ccc(F)cc3)N(c3ccc(S(N)(=O)=O)cc3)C2=O)cc1 (stereo not drawn),15% (active)
10,Cc1ccc(C(C)C)c(OCCSc2nc3ccccc3n2CC(=O)O)c1,10.7% (active)
11,CCN(CC)C(=O)CSC(Nc1cccc(F)c1)=C(C#N)C#N,13.2% (active)
12,COC(=O)c1sc(-c2ccc(C(C)(C)C)cc2)cc1NC(=O)/C=C/C(=O)O,41.3% (active)
13,COc1ccc(NS(=O)(=O)c2cc(NC(=O)CC(=O)c3ccc([N+](=O)[O-])cc3)ccc2C)cc1,19% (active)
14,COc1ccc(COC(=O)NC(C(=O)O)c2ccccc2)cc1 (stereo not drawn),1.1% (inactive)
15,Cc1ccc(S(=O)(=O)Nc2nc3ccccc3s2)cc1[N+](=O)[O-],6.62% (active)
16,CCOC(=O)c1csc(NC(=O)Nc2cccc(OC)c2)n1,16.7% (active)
17,COc1cc2ccccc2cc1C(=O)Nc1ccc(S(=O)(=O)Nc2cc(C)on2)cc1,23.6% (active)
18,Cc1cc(NS(=O)(=O)c2ccc(NC(=O)CSc3nnc(SCc4ccc(F)cc4)s3)cc2)nc(C)n1,13% (active)
19,Cc1ccccc1-c1ccc2c(c1)O[C@@H](CN(C)Cc1ccc(C(=O)O)cc1)[C@@H](C)CN([C@H](C)CO)S2(=O)=O,21.1% (active)
20,O=C(CCc1ccccc1Cl)Nc1ccc(S(=O)(=O)Nc2nccs2)cc1,10.9% (active)
21,O=C(N/N=C/c1cccnc1)c1cc2ccccc2cc1O,4.9% (active)

row,SMILES,inhibition
1,Nc1cccc(-c2cc(-c3ccccc3)nc(-c3cccc(N)c3)n2)c1,6.95% (active)
2,COc1ccc(C(CNC(=O)c2cccc(S(=O)(=O)Nc3ccccc3Cl)c2)N2CCOCC2)cc1 (stereo not drawn),27.5% (active)
3,CN(C(=O)COC(=O)c1cc(-c2ccco2)nc2ccccc12)C1CCS(=O)(=O)C1 (stereo not drawn),13.2% (active)
4,COc1ccc(-c2nc3ccc(Br)cn3c2Cc2ccc(C)cc2)cc1OC,5.84% (active)
5,Cc1ccc(NC(=O)CSc2nc(CSc3ccc(C)cc3)cc(=O)[nH]2)cc1,16.7% (active)
6,O=C1c2cccc3cccc(c23)C(=O)N1CCCCCc1n[nH]c(=S)o1,6.52% (active)
7,Cc1ccccc1-n1c(SCC(=O)Nc2cccc3ccccc23)nc(O)cc1=O,7.03% (active)
8,O=c1ccc2c(-c3ccccc3S(=O)(=O)O)c3ccc(O)c(O)c3oc-2c1O,69.2% (active)
9,O=C(Cc1ccccc1)Nc1ccc(C(=O)Nc2ccccc2C(=O)O)cc1,10.5% (active)
10,Cc1ccc(C(=O)Oc2coc(CSc3nnc(NC(=O)c4cccs4)s3)cc2=O)cc1C,23.1% (active)
11,Cc1oc2c(F)c(F)c(F)c(F)c2c1S(=O)(=O)Nc1cccc(C(F)(F)F)c1,13.1% (active)
12,CC[C@@H](C)[C@H](NC(=O)CCc1c(C)c2cc3c4c(oc3c(C)c2oc1=O)CCCC4)C(=O)O,14.9% (active)
13,COc1ccc(S(=O)(=O)NC(=O)C2(C)CCN2C(=O)c2ccccc2CCc2ccccc2)cc1 (stereo not drawn),6.35% (active)
14,CC1(C(=O)NS(=O)(=O)c2ccccc2)CCN1C(=O)Cc1ccc(-c2ccccc2)cc1 (stereo not drawn),7.2% (active)
15,Cc1ccc(-c2csc(C(C#N)=C(O)CN3CCN(C(=O)c4ccco4)CC3)n2)cc1,18.7% (active)
16,Cc1ccc(Nc2nc(-c3ccc(O)cc3O)cs2)nc1,13% (active)
17,Cc1nnc(NC(=O)Nc2ccc(Cl)c(Cl)c2)s1,21.5% (active)
18,COc1ccc(C(N)c2csc(NC(=O)Nc3cccc(C(F)(F)F)c3)n2)cc1 (stereo not drawn),10.1% (active)
19,Cc1cc(F)ccc1S(=O)(=O)Nc1ncnc2scc(-c3ccc(F)cc3)c12,34.7% (active)
20,CCc1ccc(N2CC(C(=O)Nc3ccc(S(=O)(=O)Nc4nccs4)cc3)CC2=O)cc1 (stereo not drawn),16.7% (active)
